This assay is described as follows: enhancers of NK cell killing of ovarian tumor cells, primary screen, imaging, OVCAR3, primary NK cells, calcein-AM imaging (AID 1508625).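 Note: compound given to NK cells 16 h before adding targets at 1.5 to 1 ratio.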 Particulars: OVCAR3 lysis by primary NK cells, at 5 µM; z-score: measured here: robust Z-score, single-point normalisation.

Molecules are shown by their SMILES.

For `c1ccc(CN2CCN(Cc3ccc4ccccc4c3)CC2)nc1`, the corrected activity, negative = more killing is -2.43% and the z-score is -1.08.

Turning to `COc1cc2c(cc1NC(=O)C(C)c1ccc([N+](=O)[O-])cc1)oc1ccccc12` (centres undefined), the corrected activity, negative = more killing is -2.25% and the z-score was -1.25.

Turning to `CC(C)(C)NC(=O)C(=O)NN=Cc1cccc(Br)c1`, the corrected activity, negative = more killing is -4.27% and the z-score is -1.82.

As for `O=C(NN=Cc1ccccc1Cl)C(=O)Nc1cccc(C(F)(F)F)c1`, the corrected activity, negative = more killing was -2.13% and the z-score was -0.904.

With `CCN(CC)c1cc(O)c2c(c1N)C(=O)c1ccccc1C2=O`, the corrected activity, negative = more killing was -2.05% and the z-score is -0.772.

Take `CC(=O)c1cccc(NC(=O)C2CCN(C(=O)c3ccc(F)cc3)CC2)c1`: the corrected activity, negative = more killing was -3.29% and the z-score is -1.22.

As to `Cc1onc(-c2ccccc2)c1C(=O)Nc1cccc(Br)c1`, the corrected activity, negative = more killing was -5.57% and the z-score is -1.98.

For `O=C(CCCOc1ccccc1)N1CCN(c2ccccn2)CC1`, the corrected activity, negative = more killing was -1.33% and the z-score was -0.738.

For the compound `CCOc1ccc(C2C(=C(O)c3ccc(Cl)cc3)C(=O)C(=O)N2c2nc3ccccc3s2)cc1` (centres undefined), the corrected activity, negative = more killing was -4.47% and the z-score was -1.71.

On to `Cc1ccc(-n2cnc3cc(C(=O)NC4CCCC4)ccc32)cc1Cl`, for which the corrected activity, negative = more killing is -3.42% and the z-score is -0.921.

As to `CCOc1ccc(OCC(=O)NC(C)C)cc1`, the corrected activity, negative = more killing was -5.07% and the z-score is -2.82.

Take `CC1CCC2C(=O)N(c3ccc(NCCc4ccccn4)c([N+](=O)[O-])c3)C(=O)C2C1` (centres undefined): the corrected activity, negative = more killing was -4.66% and the z-score is -1.69.

Take `CC(=O)NCCNC(=O)c1ccc(Cn2c(=S)[nH]c3cc4c(cc3c2=O)OCO4)cc1`: the corrected activity, negative = more killing was -3.96% and the z-score was -1.05.

On to `Cc1nn(C(=O)c2cccnc2)c(C)c1Sc1ccc(Cl)cc1`, for which the corrected activity, negative = more killing was -1.68% and the z-score is -0.87.

As to `O=C1CSc2ccc(S(=O)(=O)N3CCOCC3)cc2N1`, the corrected activity, negative = more killing was -4.98% and the z-score was -1.34.

Regarding `COc1ccc(C(N)=NOC(=O)c2cc(Cl)ccc2Cl)cc1`, the corrected activity, negative = more killing is -1.41% and the z-score is -0.786.

Regarding `FC(F)(F)c1cc(-c2cccs2)nc2nc(=S)[nH]n12`, the corrected activity, negative = more killing is -2.93% and the z-score is -0.791.

As for `CCC(=O)NC(Nc1ccccc1Cl)(C(F)(F)F)C(F)(F)F`, the corrected activity, negative = more killing is -0.701% and the z-score is -0.276.

On to `Cc1ccc2nc(NC(=O)COC(=O)c3ccc(Br)o3)sc2c1`, for which the corrected activity, negative = more killing was -3.82% and the z-score was -1.44.

With `O=c1cc(O)c2c(n1-c1ccccc1)CCCC2`, the corrected activity, negative = more killing was -7.04% and the z-score was -2.18.

For `COc1ccc(-n2c(=S)[nH]c3cc(C(=O)O)ccc3c2=O)c(OC)c1`, the corrected activity, negative = more killing is -4.6% and the z-score is -1.46.

In the case of `COC(=O)c1cc2nc(-c3ccccc3)cc(C)n2n1`, the corrected activity, negative = more killing was -2.69% and the z-score is -1.39.

For the compound `CCCn1c(C)nc2c(=O)oc3ccccc3c21`, the corrected activity, negative = more killing is 3.04% and the z-score is 0.943.

As for `CC(C)CCNC(=O)c1c[nH]c2ccc(S(=O)(=O)N3CC(C)CC(C)C3)cc2c1=O` (centres undefined), the corrected activity, negative = more killing was -3.33% and the z-score is -1.21.

Turning to `COc1ccc(C(=O)Nc2ccc3oc(-c4ccccc4)nc3c2)cc1OC`, the corrected activity, negative = more killing was -2.95% and the z-score is -1.28.

Take `COc1ccc(C(=O)NC23CC4CC(CC(C4)C2)C3)c(OC)c1`: the corrected activity, negative = more killing is -4.55% and the z-score was -1.79.

Consider `Cc1cc(Cl)nc(Cl)c1C(=O)O`, for which the corrected activity, negative = more killing is 0.175% and the z-score is 0.0658.

`COc1ccc(CNC(=O)CCN2C(=O)C3C4C=CC(CC4)C3C2=O)cc1` (centres undefined): the corrected activity, negative = more killing was -5.25% and the z-score was -1.67.

As to `CC(=O)CC(O)(c1ccccc1)C(F)(F)F` (centres undefined), the corrected activity, negative = more killing is 0.173% and the z-score was 0.0551.

Turning to `Cc1ccc(N2CCN(c3ccc(N4C(=O)C5CCCCC5C4=O)cc3[N+](=O)[O-])CC2C)cc1` (centres undefined), the corrected activity, negative = more killing was -4.67% and the z-score is -1.7.

Turning to `CCOc1ccc(C2C(=C(O)c3ccccc3)C(=O)C(=O)N2CCO)cc1` (centres undefined), the corrected activity, negative = more killing was -2.61% and the z-score is -0.996.

In the case of `O=C(c1cc(-c2ccc3c(c2)OCO3)nc2ccccc12)N1CCN(Cc2ccc3c(c2)OCO3)CC1`, the corrected activity, negative = more killing was -3.33% and the z-score is -1.37.

`CCOc1ccc2nc(SCC(=O)Nc3ccccc3Oc3ccccc3)sc2c1`: the corrected activity, negative = more killing was -3.99% and the z-score was -1.24.

Turning to `c1nc(N2CCCCCC2)c2[nH]cnc2n1`, the corrected activity, negative = more killing is -0.464% and the z-score is -0.115.

As for `CCN1CCN(C(=O)C2c3ccccc3C(=O)N(C)C2c2cccs2)CC1` (centres undefined), the corrected activity, negative = more killing is -7.01% and the z-score is -1.74.

`O=C(Nc1ccc(Br)cc1)c1ccccc1I`: the corrected activity, negative = more killing was -1.25% and the z-score was -0.444.

As to `O=C(NN=Cc1c(Br)cc(Br)c(O)c1Br)c1ccncc1`, the corrected activity, negative = more killing was -1.17% and the z-score is -0.607.

On to `O=C(NC1CCCC1)c1c[nH]c2ccc(S(=O)(=O)Nc3cccc(C(F)(F)F)c3)cc2c1=O`, for which the corrected activity, negative = more killing was -7.02% and the z-score is -1.72.

For the compound `Clc1ccc(OCCN2CCc3ccccc3C2)cc1`, the corrected activity, negative = more killing is -1.86% and the z-score is -1.03.

Turning to `c1cc2c(cc1Nc1nc(-c3ccc(C4CCCCC4)cc3)cs1)OCO2`, the corrected activity, negative = more killing was 0.134% and the z-score was 0.0696.

In the case of `COC(=O)c1ccc(COC(=O)c2cc(=O)[nH]c3ccccc23)cc1`, the corrected activity, negative = more killing was -1.5% and the z-score is -0.835.

Regarding `O=C(COc1ccccc1Br)NN=Cc1ccccc1Br`, the corrected activity, negative = more killing is -7.58% and the z-score is -2.41.

For the compound `CC(=O)Nc1ccc(S(=O)(=O)NCc2ccc(C(=O)O)cc2)cc1`, the corrected activity, negative = more killing was -5.84% and the z-score was -1.58.

In the case of `COC(=O)c1cc(NC(=O)C2(S(=O)(=O)c3ccc(C)cc3)CC2)cc(C(=O)OC)c1`, the corrected activity, negative = more killing is -4.1% and the z-score is -1.16.

As to `COCCNC(=O)c1c[nH]c2ccc(S(=O)(=O)Nc3ccc4c(c3)OCCO4)cc2c1=O`, the corrected activity, negative = more killing is -5.25% and the z-score is -1.29.

With `CCCc1c(C)c2cc3c(C)coc3cc2oc1=O`, the corrected activity, negative = more killing is -6.81% and the z-score was -2.03.

With `COC(=O)c1sc(N2C(=O)C(=O)C(=C(O)c3ccc(Cl)cc3)C2c2ccc(C)cc2)nc1C` (centres undefined), the corrected activity, negative = more killing is -3.82% and the z-score was -1.66.

Source of the values: PubChem BioAssay AID1508625 (Wald Lab, School of Medicine, Case Western Reserve …, 2021).
